We go through 33 compounds from ChEMBL document CHEMBL1961873, “Compounds: GSK PKIS; Assays: Nanosyn kinase panel” (2012).

For assay [1], the target named is RAF proto-oncogene serine/threonine-protein kinase (Homo sapiens) (UniProt P04049). To be noted: at 1 µM.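 Further: values are the mean percent inhibition of CRAF.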
The target of assay [2] is T1, Interleukin-1 receptor-associated kinase 4 (Homo sapiens) (UniProt Q9NWZ3).
T1 sequence (whole entry): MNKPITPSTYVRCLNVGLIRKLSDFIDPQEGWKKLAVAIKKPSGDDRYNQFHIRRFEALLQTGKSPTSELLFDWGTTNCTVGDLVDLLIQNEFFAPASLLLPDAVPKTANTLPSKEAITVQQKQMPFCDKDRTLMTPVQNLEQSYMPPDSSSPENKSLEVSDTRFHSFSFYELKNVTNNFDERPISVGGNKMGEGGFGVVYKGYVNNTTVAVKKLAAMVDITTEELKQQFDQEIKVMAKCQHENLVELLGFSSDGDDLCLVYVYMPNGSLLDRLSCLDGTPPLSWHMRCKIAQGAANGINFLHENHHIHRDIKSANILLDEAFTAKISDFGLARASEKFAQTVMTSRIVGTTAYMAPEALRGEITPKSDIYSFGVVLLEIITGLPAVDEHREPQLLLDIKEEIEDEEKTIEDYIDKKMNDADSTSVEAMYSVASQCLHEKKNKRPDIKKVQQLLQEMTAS
Particulars: at 0.1 µM.

Assay [3] has as its target T1, Interleukin-1 receptor-associated kinase 4 (Homo sapiens). Particulars: at 1 µM.
Assay [4] concerns the target Leucine-rich repeat serine/threonine-protein kinase 2 (Homo sapiens) (UniProt Q5S007). Particulars: at 0.1 µM.
For assay [5] the target is unchanged. Particulars: at 1 µM.
Assay [6] deals with Leucine-rich repeat serine/threonine-protein kinase 2 (Homo sapiens), Q5S007 [G2019S]. Particulars: at 0.1 µM.
For assay [7] the test system is unchanged. Particulars: at 1 µM.

Chain of RAF proto-oncogene serine/threonine-protein kinase (Homo sapiens) (P04049 whole entry): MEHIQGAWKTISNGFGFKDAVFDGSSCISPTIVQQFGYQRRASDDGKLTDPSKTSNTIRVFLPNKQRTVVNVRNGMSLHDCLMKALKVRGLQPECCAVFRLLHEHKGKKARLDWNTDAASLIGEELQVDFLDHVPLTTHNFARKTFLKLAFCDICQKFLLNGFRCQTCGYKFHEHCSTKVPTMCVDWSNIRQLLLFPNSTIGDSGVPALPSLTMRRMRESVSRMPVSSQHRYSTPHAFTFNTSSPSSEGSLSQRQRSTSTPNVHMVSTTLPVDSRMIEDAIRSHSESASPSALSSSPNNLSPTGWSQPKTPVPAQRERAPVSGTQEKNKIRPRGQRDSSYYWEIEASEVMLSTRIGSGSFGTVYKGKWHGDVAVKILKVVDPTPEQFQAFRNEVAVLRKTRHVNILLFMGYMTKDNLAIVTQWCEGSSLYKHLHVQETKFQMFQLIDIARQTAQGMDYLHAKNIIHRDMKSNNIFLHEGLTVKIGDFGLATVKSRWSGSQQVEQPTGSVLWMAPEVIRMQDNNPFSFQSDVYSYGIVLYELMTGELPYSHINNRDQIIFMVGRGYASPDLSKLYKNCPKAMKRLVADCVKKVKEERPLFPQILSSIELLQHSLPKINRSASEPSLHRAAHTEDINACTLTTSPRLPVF
Chain of Leucine-rich repeat serine/threonine-protein kinase 2 (Homo sapiens) (Q5S007 whole entry): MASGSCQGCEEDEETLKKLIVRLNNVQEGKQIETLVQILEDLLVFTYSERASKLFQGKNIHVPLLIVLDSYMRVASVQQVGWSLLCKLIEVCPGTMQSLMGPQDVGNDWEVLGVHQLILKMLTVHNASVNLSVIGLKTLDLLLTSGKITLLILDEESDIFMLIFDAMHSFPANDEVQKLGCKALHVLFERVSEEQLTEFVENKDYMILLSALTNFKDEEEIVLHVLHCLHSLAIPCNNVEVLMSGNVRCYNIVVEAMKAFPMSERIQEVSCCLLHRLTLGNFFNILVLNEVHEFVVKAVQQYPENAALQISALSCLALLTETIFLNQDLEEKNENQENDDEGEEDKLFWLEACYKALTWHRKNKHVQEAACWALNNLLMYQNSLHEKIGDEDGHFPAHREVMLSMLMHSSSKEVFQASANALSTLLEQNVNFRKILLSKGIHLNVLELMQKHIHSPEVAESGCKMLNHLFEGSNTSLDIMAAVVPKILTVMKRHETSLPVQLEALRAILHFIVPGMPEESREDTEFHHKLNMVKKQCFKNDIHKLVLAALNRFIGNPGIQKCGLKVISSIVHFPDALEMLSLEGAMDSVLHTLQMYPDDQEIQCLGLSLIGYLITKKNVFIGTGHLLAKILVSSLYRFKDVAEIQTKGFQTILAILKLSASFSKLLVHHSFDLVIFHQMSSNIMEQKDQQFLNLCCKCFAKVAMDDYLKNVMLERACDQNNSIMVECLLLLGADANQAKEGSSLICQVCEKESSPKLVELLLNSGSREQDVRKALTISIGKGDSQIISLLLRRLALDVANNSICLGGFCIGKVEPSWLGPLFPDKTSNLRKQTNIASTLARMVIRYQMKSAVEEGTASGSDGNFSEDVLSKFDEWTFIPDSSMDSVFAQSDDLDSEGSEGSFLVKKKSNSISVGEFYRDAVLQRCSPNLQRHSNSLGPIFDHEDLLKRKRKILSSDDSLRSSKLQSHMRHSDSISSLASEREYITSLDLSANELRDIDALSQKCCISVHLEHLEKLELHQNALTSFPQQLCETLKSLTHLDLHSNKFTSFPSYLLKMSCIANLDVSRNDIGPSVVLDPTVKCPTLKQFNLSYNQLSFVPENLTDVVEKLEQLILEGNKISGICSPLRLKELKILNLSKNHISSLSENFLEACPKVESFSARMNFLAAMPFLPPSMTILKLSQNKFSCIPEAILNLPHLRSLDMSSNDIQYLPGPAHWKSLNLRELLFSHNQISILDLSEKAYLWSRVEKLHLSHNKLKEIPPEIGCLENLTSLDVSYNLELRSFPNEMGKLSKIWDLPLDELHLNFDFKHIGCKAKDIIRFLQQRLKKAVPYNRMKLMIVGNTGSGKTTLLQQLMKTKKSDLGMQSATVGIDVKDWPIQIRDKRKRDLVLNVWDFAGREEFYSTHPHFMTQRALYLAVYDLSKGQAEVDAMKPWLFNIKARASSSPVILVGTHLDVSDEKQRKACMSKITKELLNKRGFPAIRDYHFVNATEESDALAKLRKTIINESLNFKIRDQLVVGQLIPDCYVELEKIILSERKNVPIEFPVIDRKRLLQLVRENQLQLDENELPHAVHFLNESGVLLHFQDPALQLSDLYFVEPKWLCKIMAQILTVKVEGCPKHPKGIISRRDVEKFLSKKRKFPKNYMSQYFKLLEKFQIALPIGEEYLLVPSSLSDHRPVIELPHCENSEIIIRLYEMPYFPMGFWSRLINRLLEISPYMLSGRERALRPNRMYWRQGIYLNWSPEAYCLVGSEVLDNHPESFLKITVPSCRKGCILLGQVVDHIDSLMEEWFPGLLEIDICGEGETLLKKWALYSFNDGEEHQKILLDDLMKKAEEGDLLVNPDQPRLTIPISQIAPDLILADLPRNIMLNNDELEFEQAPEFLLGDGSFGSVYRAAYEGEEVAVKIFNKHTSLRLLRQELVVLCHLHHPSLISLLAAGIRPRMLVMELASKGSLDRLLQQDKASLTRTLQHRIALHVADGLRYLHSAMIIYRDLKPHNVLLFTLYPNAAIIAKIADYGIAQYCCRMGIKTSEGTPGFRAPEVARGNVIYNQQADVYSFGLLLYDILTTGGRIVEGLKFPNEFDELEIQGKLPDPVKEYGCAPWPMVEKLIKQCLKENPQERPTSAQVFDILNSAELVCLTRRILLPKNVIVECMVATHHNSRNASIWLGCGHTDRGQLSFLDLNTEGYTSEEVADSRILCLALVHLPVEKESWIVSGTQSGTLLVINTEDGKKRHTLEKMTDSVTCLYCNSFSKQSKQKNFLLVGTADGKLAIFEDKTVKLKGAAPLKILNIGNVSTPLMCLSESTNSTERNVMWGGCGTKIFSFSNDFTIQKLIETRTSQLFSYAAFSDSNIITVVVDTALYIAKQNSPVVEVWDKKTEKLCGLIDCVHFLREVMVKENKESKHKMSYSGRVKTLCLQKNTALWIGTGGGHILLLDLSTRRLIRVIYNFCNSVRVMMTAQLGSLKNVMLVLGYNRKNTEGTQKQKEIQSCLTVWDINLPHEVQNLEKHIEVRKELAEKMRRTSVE
Chain of Leucine-rich repeat serine/threonine-protein kinase 2 (Homo sapiens), Q5S007 [G2019S] (Q5S007 whole entry G2019S): as the sequence (Q5S007 whole entry) above, with G2019S counted along it

Take `O=C(Nc1ccc(Oc2ccc3[nH]c(NC(=O)c4ccco4)nc3c2)cc1)Nc1cc(C(F)(F)F)ccc1F`: the inhibition in assay [1] is 39.9%; in assay [2], -2.35%; in assay [3], 0.94%; in assay [4] it was 15.7%; in assay [5], 15.8%; in assay [6], 9.87%. In addition, the inhibition in assay [7] turned out to be 51.6%.

For the compound `Nc1nccc(-c2c(-c3ccc(F)cc3)nn3cc(C(F)(F)F)ccc23)n1`, the inhibition was -7.59% in assay [1]; 0.57% in assay [2]; 0.46% in assay [3]; 6.4% in assay [4]; 7.9% in assay [5]; 6.54% in assay [6]. Moreover, the inhibition in assay [7] amounted to 5.03%.

Turning to `Cc1ccc(C(=O)NC2CC2)cc1-c1ccc2[nH]ncc2c1`, the inhibition in assay [1] is -2.56%; in assay [2], -1.84%; in assay [3], -0.57%; in assay [4] it was -0.67%; in assay [5] it was 2.87%; in assay [6], 1.11%. Also, the inhibition in assay [7] came out at 4.33%.

For `Nc1nccc(C#Cc2cncnc2Nc2ccc(OCc3cccc(F)c3)c(Cl)c2)n1`, the inhibition is -0.28% in assay [1]; 0.44% in assay [2]; 2.48% in assay [3]; 7.72% in assay [4]; 11.1% in assay [5]; 8.54% in assay [6]. Besides, the inhibition in assay [7] was determined as 14%.

As to `Cc1ccc2c(-c3ccnc(Nc4ccc5c(c4)OCCO5)n3)c(-c3ccc(C(F)(F)F)cc3)nn2n1`, the inhibition in assay [1] is 1.48%; in assay [2] it was -0.63%; in assay [3], -0.5%; in assay [4], 2.01%; in assay [5], 2.22%; in assay [6], 2.87%. Also, the inhibition in assay [7] came out at 3.58%.

Consider `Cc1nc(-c2ccccc2)n2nc(NCCCN3CCOCC3)ncc12`, for which the inhibition was determined as 3.81% in assay [1]; 1.72% in assay [2]; 1.58% in assay [3]; 0.1% in assay [4]; 5.23% in assay [5]; 2.23% in assay [6]. Besides, the inhibition in assay [7] came out at 6.32%.

Regarding `Cc1ccc(Nc2ccnc(Nc3cccc(C(N)=O)c3)n2)cc1O`, the inhibition in assay [1] is 4.38%; in assay [2] it was -2.94%; in assay [3], 6.55%; in assay [4] it was 0.74%; in assay [5], 9.44%; in assay [6], 2.08%. Further, the inhibition in assay [7] turned out to be 26.1%.

In the case of `CS(=O)(=O)CCNCc1nc(-c2ccc3ncnc(Nc4ccc(OCc5cccc(C(F)(F)F)c5)cc4)c3c2)cs1`, the inhibition in assay [1] is -1.38%; in assay [2], 0.78%; in assay [3], 1.16%; in assay [4], 1.09%; in assay [5], 6.41%; in assay [6], 3.12%. Further, the inhibition in assay [7] amounted to 5.01%.

For `FC(F)(F)c1ccc(-c2nn3ncccc3c2-c2ccnc(Nc3ccc4c(c3)OCCO4)n2)cc1`, the inhibition is -0.8% in assay [1]; 5.37% in assay [2]; 1.44% in assay [3]; 4.63% in assay [4]; 8.46% in assay [5]; 6.21% in assay [6]. The inhibition in assay [7] was determined as 10.1%.

`O=C1Nc2ccc(-c3cccnc3)cc2C1=Cc1cc(Br)c(O)c(Br)c1`: the inhibition in assay [1] was 21.8%; in assay [2], -1.88%; in assay [3], 4.22%; in assay [4], 23.2%; in assay [5], 22.3%; in assay [6], 47.2%. In assay [7], the inhibition came out at 61.3%.

For `O=S(=O)(CCOCc1ccc(-c2ccc3ncnc(Nc4ccc(OCc5cccc(F)c5)c(Cl)c4)c3c2)o1)c1ccccc1`, the inhibition in assay [1] is -1.29%; in assay [2] it was 0.22%; in assay [3] it was 0.93%; in assay [4], 4.19%; in assay [5], 9.06%; in assay [6], 6.55%. In assay [7], the inhibition is 10.3%.

On to `COC(=O)c1cncc(/C=C/c2c(C)cc(O)cc2C)c1`, for which the inhibition in assay [1] was -7.11%; in assay [2], -4.61%; in assay [3], 1.8%; in assay [4], 1.53%; in assay [5], 6.87%; in assay [6] it was 2.83%. For the same compound, the inhibition in assay [7] amounted to 9.71%.

Turning to `COc1cc2ncn(-c3cc(OCc4ccccc4S(C)(=O)=O)c(C#N)s3)c2cc1OC`, the inhibition in assay [1] was 2.83%; in assay [2], -0.58%; in assay [3], 10.8%; in assay [4], 25.5%; in assay [5] it was 83.7%; in assay [6], 60.4%. In addition, the inhibition in assay [7] was 61.8%.

For the compound `COC(=O)c1ccc2c(c1)C(=Cc1cc(Br)c(O)c(Br)c1)C(=O)N2`, the inhibition amounted to 42% in assay [1]; 1.11% in assay [2]; 2.79% in assay [3]; 29.1% in assay [4]; 88.5% in assay [5]; 58.3% in assay [6]. In assay [7], the inhibition was determined as 91.7%.

`[O-][S+]1CCN(Cc2ccc(-c3ccc4ncnc(Nc5ccc(OCc6ccccc6)c(Cl)c5)c4c3)o2)CC1`: the inhibition is -0.7% in assay [1]; 0.32% in assay [2]; 0.82% in assay [3]; 1.07% in assay [4]; 2.89% in assay [5]; 4.21% in assay [6]. The inhibition in assay [7] was 4.96%.

In the case of `CCOc1nccc2c1nc(-c1nonc1N)n2CC`, the inhibition in assay [1] was 1.42%; in assay [2], -2.37%; in assay [3], 1.89%; in assay [4], 3.98%; in assay [5], 8.96%; in assay [6] it was 5.55%. Also, the inhibition in assay [7] worked out at 11.8%.

As for `c1ccc(Nc2ncc(-c3ccccc3)o2)cc1`, the inhibition amounted to 0.56% in assay [1]; 2.02% in assay [2]; 2.65% in assay [3]; 1.16% in assay [4]; 4.27% in assay [5]; 3.18% in assay [6]. For the same compound, the inhibition in assay [7] worked out at 8.98%.

Take `O=C1Nc2ccccc2/C1=C/Nc1ccc2[nH]c(=O)[nH]c2c1`: the inhibition in assay [1] is -0.47%; in assay [2], 2.93%; in assay [3] it was 2.88%; in assay [4], 3.06%; in assay [5] it was 14.1%; in assay [6] it was 6.22%. In assay [7], the inhibition turned out to be 35%.

Consider `CN1CCN(C(=O)c2ccc(NC(=O)Nc3ccc(N(C)c4ccnc(Nc5ccc(CS(C)(=O)=O)cc5)n4)cc3)cc2)CC1`, for which the inhibition is -0.88% in assay [1]; 0.32% in assay [2]; 0.52% in assay [3]; 13.7% in assay [4]; 21.2% in assay [5]; 15.2% in assay [6]. Also, the inhibition in assay [7] worked out at 50.9%.

In the case of `COC(=O)Nc1nc2cc(Oc3ccc(NC(=O)Nc4cccc(Br)c4)cc3)ccc2[nH]1`, the inhibition was found to be 44.2% in assay [1]; 1.75% in assay [2]; 1.23% in assay [3]; 8.94% in assay [4]; 13.4% in assay [5]; 4.67% in assay [6]. The inhibition in assay [7] is 10.5%.

For `COc1cc2ncnc(Nc3ccc(C)c(O)c3)c2cc1OC`, the inhibition in assay [1] is -1.36%; in assay [2] it was 4.09%; in assay [3], 2.62%; in assay [4], 1.75%; in assay [5] it was 8.77%; in assay [6] it was 4.67%. In addition, the inhibition in assay [7] was 18.3%.

As to `N#Cc1c(NC(=O)c2ccccc2F)sc2c1CCCC2`, the inhibition is -0.64% in assay [1]; -1.41% in assay [2]; -0.41% in assay [3]; 1.84% in assay [4]; 1.84% in assay [5]; 2.14% in assay [6]. Further, the inhibition in assay [7] came out at 3.2%.

As to `C[C@@H](Oc1cc(-n2cnc3ccc(OCC4CCN(C)CC4)cc32)sc1C(N)=O)c1ccccc1C(F)(F)F`, the inhibition came out at 1.99% in assay [1]; 0.42% in assay [2]; 9.77% in assay [3]; 6.53% in assay [4]; 26.4% in assay [5]; 7.39% in assay [6]. Besides, the inhibition in assay [7] came to 31%.

On to `CN(c1ccc(NC(=O)Nc2ccc(OC(F)(F)F)cc2)cc1)c1ccnc(Nc2cccc(S(N)(=O)=O)c2)n1`, for which the inhibition in assay [1] is -4.06%; in assay [2], 1.26%; in assay [3], 2.86%; in assay [4] it was 4.25%; in assay [5], 27.6%; in assay [6], 3.86%. Further, the inhibition in assay [7] came out at 17.2%.

`Oc1cccc(-c2nc(-c3ccccc3)[nH]c2-c2ccncc2)c1`: the inhibition in assay [1] is 12.2%; in assay [2], -4.12%; in assay [3], 2.23%; in assay [4], 4.13%; in assay [5], 8.56%; in assay [6] it was 4.27%. Also, the inhibition in assay [7] was found to be 8.9%.

With `Nc1ccc(C#Cc2cncnc2Nc2ccc(OCc3cccc(F)c3)c(Cl)c2)cc1`, the inhibition in assay [1] was -1.01%; in assay [2], 0.78%; in assay [3], 1.25%; in assay [4], 2.69%; in assay [5], 2.94%; in assay [6], 3.21%. The inhibition in assay [7] came out at 3.62%.

In the case of `CN(C)c1cc2c(Nc3ccc4c(cnn4Cc4ccccc4)c3)ncnc2cn1`, the inhibition in assay [1] came to 7.17%; in assay [2] it was 3.11%; in assay [3], 1.57%; in assay [4], 3.31%; in assay [5], 9.07%; in assay [6] it was 3.44%. Further, the inhibition in assay [7] was 8.03%.

Turning to `COc1cc(/C=N/Nc2ncnc3c2cnn3C(C)C)ccc1O`, the inhibition in assay [1] was 1.93%; in assay [2] it was 1.12%; in assay [3], 2.71%; in assay [4] it was 2.81%; in assay [5], 7.64%; in assay [6], 4.77%. The inhibition in assay [7] stood at 19.1%.

Consider `NC(=O)c1sc(-n2cnc3ccccc32)cc1OCc1ccccc1Br`, for which the inhibition in assay [1] is -0.55%; in assay [2], 1.39%; in assay [3] it was 2.57%; in assay [4], 1.66%; in assay [5], 10.8%; in assay [6] it was 4.94%. Besides, the inhibition in assay [7] came out at 19.3%.

With `N#Cc1cccc(Nc2nccc(-c3cnn4ncccc34)n2)c1`, the inhibition in assay [1] came to 0.47%; in assay [2] it was 4.11%; in assay [3], 15.1%; in assay [4], 4.57%; in assay [5], 19.8%; in assay [6], 7.72%. Moreover, the inhibition in assay [7] turned out to be 40.4%.

Consider `NS(=O)(=O)c1ccc(N/N=C2\C(=O)Nc3ccc(Cl)cc32)cc1`, for which the inhibition in assay [1] is -2.46%; in assay [2], 1.38%; in assay [3] it was 1.48%; in assay [4] it was 3.85%; in assay [5], 14.7%; in assay [6] it was 10.2%. In addition, in assay [7], the inhibition came to 49.5%.

Consider `CCS(=O)(=O)c1ccc(OC)c(Nc2ncc(-c3cccc(OC)c3)o2)c1`, for which the inhibition in assay [1] was -3.45%; in assay [2] it was -4.04%; in assay [3], 2.08%; in assay [4] it was 5.57%; in assay [5], 20.2%; in assay [6] it was 7.7%. Besides, the inhibition in assay [7] stood at 42.6%.

With `CC(C)c1ccc(Nc2nccc(-c3cnn4ncccc34)n2)cc1`, the inhibition in assay [1] was 2.26%; in assay [2] it was -2.06%; in assay [3] it was 1.84%; in assay [4], 9.89%; in assay [5], 17.9%; in assay [6], 11.6%. The inhibition in assay [7] was found to be 44.5%.
